Assay results: PubChem BioAssay AID602454 (National Center for Advancing Translational Sciences (NCATS), 2012)
Inconclusive results are not listed. Active and inactive are the calls of the source. How the calls were made is not given here.

Test: qHTS Assay for Inhibitors of Influenza NS1 Protein Function: Viral Replication TCID50
Conditions: Influenza virus replication in cells, at 10 µM, stronger effect = lower value
Description: Influenza is a world-wide public health problem and emerging forms of the virus have the potential to cause a pandemic of equal or greater magnitude to the outbreaks recorded in 1918, 1957 or 1968. Vaccine development is proceeding and there also exist two classes of anti-influenza compounds. However these therapeutic modalities are neither fully effective nor widely enough available to fulfill global needs. In addition their potential usefulness against newly emergent strains is not known. Efforts are needed to develop novel agents against influenza virus, including broad-spectrum agents. Identification of small molecules that inhibit NS1 function either directly or by interfering with specific cellular pathways may be a key to increasing our defense against the virus.
We have miniaturized and optimized a cell based assay in which NS1 from influenza A is expressed in the budding yeast S. cerevisiae. NS1 is a multi-functional protein that counters the host innate immune response and facilitates viral versus cellular gene expression. Expression of NS1 causes a pronounced slow growth phenotype in yeast due to its intrinsic molecular activities. Small molecules that suppress the slow growth phenotype can be identified by a straightforward growth recovery assay using optical density (OD) as the measurement. The same yeast strain not expressing NS1 was used as positive control in the yeast growth recovery assay.
Hits resulting from the primary screen and other follow-up screens, were tested in two concentrations in this viral replication assay.
NIH Chemical Genomics Center [NCGC]
NIH Molecular Libraries Probe Centers Network [MLPCN]
Assay Submitter (PI): Daniel Engel, University of Virgina
Cell monolayers were infected at an m.o.i. of 0.1 for 48 h in the presence or absence of the compound, which was added at the beginning of infection. Virus titres were determined by TCID50 analysis (Reed, L. J. & Muench, H. (1938). A simple method of estimating fifty per cent endpoints. Am J Epidemiol 27, 493-497)

Row | Structure (SMILES) | viral titer (log10 TCID50)
1 | COc1ccc(-c2c3c(C)nn(-c4ccccc4)c3nc3[nH]c(=O)[nH]c(=O)c23)cc1O | 8.66 (active)
2 | COc1ccc(-c2c3c(C)nn(-c4ccccc4)c3nc3[nH]c(=O)[nH]c(=O)c23)cc1OC | 8.33 (active)
3 | COc1ccc(-c2c(C#N)c(N)nc3c2c(C)nn3-c2ccc(F)cc2)cc1OC | 8.66 (active)
4 | COc1cc(-c2c(C(=O)O)cnc3c2c(C)nn3-c2ccc(F)cc2)ccc1O | 8.5 (active)
5 | COc1cc(-c2c(C#N)c(N)nc3c2c(C)nn3-c2ccc(F)cc2)cc(OC)c1OC | 9 (active)
6 | COc1cc(-c2ccnc3c2c(C)nn3-c2ccc(F)cc2)ccc1O | 8.68 (active)
7 | COc1cc(-c2c3c(C)nn(-c4ccccc4)c3nc3[nH]c(=O)[nH]c(=O)c23)ccc1O | 8.66 (active)
8 | COc1cc(-c2c(C#N)c(=O)[nH]c3c2c(C)nn3-c2ccccc2)ccc1O | 7.66 (active)
9 | COc1cc(-c2c(C#N)c(N)nc3c2c(C)nn3-c2ccc(C)cc2)cc(OC)c1OC | 8.66 (active)
10 | COc1cc(-c2c(C#N)c(N)nc3c2c(C)nn3-c2ccc(C)c(C)c2)ccc1O | 8.5 (active)

Same assay, conditions: Influenza virus replication in cells, viral titer, at 5 µM, stronger effect = lower value

Row | Structure (SMILES) | viral titer (log10 TCID50)
11 | COc1ccc(-c2c3c(C)nn(-c4ccccc4)c3nc3[nH]c(=O)[nH]c(=O)c23)cc1O | 8.66
12 | COc1ccc(-c2c3c(C)nn(-c4ccccc4)c3nc3[nH]c(=O)[nH]c(=O)c23)cc1OC | 9
13 | COc1ccc(-c2c(C#N)c(N)nc3c2c(C)nn3-c2ccc(F)cc2)cc1OC | 8.66
14 | COc1cc(-c2c(C(=O)O)cnc3c2c(C)nn3-c2ccc(F)cc2)ccc1O | 8.88
15 | COc1cc(-c2c(C#N)c(N)nc3c2c(C)nn3-c2ccc(F)cc2)cc(OC)c1OC | 9
16 | COc1cc(-c2ccnc3c2c(C)nn3-c2ccc(F)cc2)ccc1O | 8.88
17 | COc1cc(-c2c3c(C)nn(-c4ccccc4)c3nc3[nH]c(=O)[nH]c(=O)c23)ccc1O | 8.66
18 | COc1cc(-c2c(C#N)c(=O)[nH]c3c2c(C)nn3-c2ccccc2)ccc1O | 8.5
19 | COc1cc(-c2c(C#N)c(N)nc3c2c(C)nn3-c2ccc(C)cc2)cc(OC)c1OC | 9
20 | COc1cc(-c2c(C#N)c(N)nc3c2c(C)nn3-c2ccc(C)c(C)c2)ccc1O | 8.66
